Results on five molecules are retold here after PubChem BioAssay.

Assay [1] in a line: inhibitors of TNFa-induced NFkB p65 translocation, primary screen, imaging, HUVEC, MLSMR starter and 10KST1 sets (AID 438;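 active = inhibition above 20% together with a positive visual image hit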;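 note: compound added about 3h40 before a 20 min TNFalpha stimulation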;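 for inhibition: signal is the nuclear over cytoplasmic p65 intensity ratio per well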). The following applies: HUVEC TNFa-induced p65 nuclear translocation; cell count: measured here: nuclei count (cytotoxicity indicator), at 2.08 µM; inhibition: at 2 µM, stronger effect = higher value, 0% TNFa-plus-vehicle, 100% no-TNFa wells.
A short description of assay [2]: reduction of polyQ htt aggregates in cells – imaging, exon1htt(103Q)mCFP cells, high-content imaging, primary screen (AID 483;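 active = visual image review flags a hit and inhibition of aggregation exceeds 20%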;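 note: compound exposure lasted 3 days before fixation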;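 for nuclei count: percent of the per-plate median nuclei count of sample wells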). The note with it: exon1htt(103Q)mCFP cell line, aggregate imaging, at 2 µM; inhibition of aggregation: stronger effect = higher value; nuclei count: measured here: cell count, toxicity.
Assay [3] in a line: endothelial E-selectin expression blockers – imaging, HUVEC, immunofluorescence, MLSMR starter and 10KST1 sets, primary screen (AID 487;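 active = visually confirmed hit in the image check and inhibition above 20%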;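 for inhibition: signal is fraction of cell area covered by stained E-selectin grains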;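 for nuclei count: 100% = median nuclei count of all wells on the same plate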). The following applies: HUVEC TNFalpha-induced E-selectin immunofluorescence imaging, at 2 µM; inhibition: stronger effect = higher value; nuclei count: measured here: cell number, toxicity.
A short description of assay [4]: Primary imaging screen for DUSP6 inhibitors that restore phospho-Erk in transfected HeLa cells, chemical complementation (AID 609;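 active = compounds giving at least 50% inhibition in the cell-based MKP-3 phosphatase rescue imaging test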;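 for inhibition: phospho-Erk level distribution per well compared with pooled transfected vehicle control wells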). The following applies: HeLa MKP-3 transfected, phospho-Erk imaging KS statistic, at 10 µM, cells stimulated with TPA for 15 min.
For assay [5], the target named is Dual specificity protein phosphatase 6 (Homo sapiens) (UniProt Q16828). The description is as above. The note with it: HeLa MKP-3 transfected, phospho-Erk imaging KS statistic; at 10 µM; stronger effect = higher value; cells stimulated with TPA for 15 min.
Assay [6] deals with Voltage-gated potassium channel subunit beta-2 (Rattus norvegicus) (UniProt P62483). Nature of the assay: inhibitors of rat Kvbeta2 reductase activity – biochemical, NADPH fluorescence, primary screen (AID 622).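 Note: slope of raw intensity against log time taken from 70 to 1610 s.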 The note with it: recombinant KvBeta, 4-cyanobenzaldehyde reduction, at 10 µM, stronger effect = higher value.
Assay [7] has the same target. Nature of the assay: enhancers of rat Kvbeta2 NADPH turnover – biochemical, NADPH fluorescence, primary screen (AID 623;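 active = NADPH fluorescence slope more negative than the mean of all samples by about 3 SD, 99.7% confidence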;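 note: fluorescence intensity change per second fitted from 20 to 320 s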). The note with it: Recombinant KvBeta, NADPH fluorescence decrease slope, 10 min; at 10 µM; stronger effect = lower value.
Assay [8] deals with Alpha-2C adrenergic receptor (Homo sapiens) (UniProt P18825). Briefly: compounds altering alpha2C-coupled GIRK flux – cell-based, HEK293 alpha2C/GIRK1/2, thallium flux, primary screen (AID 624;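 active = fluorescence slope after compound addition differing from the mean of all screened samples at 99.7% confidence, in either direction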;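 note: slope of fluorescence ratio to pre-addition baseline per second over 15 to 24 s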). The following applies: thallium flux BTC fluorescence, at 10 µM, actives lie on both sides.
A short description of assay [9]: inhibitors of larval lipid processing in zebrafish, primary screen, whole organism, PED6 fluorescence, gall bladder and intestine (AID 686;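 active = a full or partial loss of lipid-probe fluorescence in the fish gall bladder, intestine or both, judged by eye; inactive = no fluorescence loss, or compound toxic to the fish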;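 note: larvae 5 to 7 days old with five fish per well; signal comes from phospholipase A2 cleavage of quenched PED6 carried via bile; overnight exposure to compound and PED6 before scoring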). The following applies: Zebrafish larvae PED6 lipid processing, fluorescence scoring; screened at 20 µM (by protocol).
Assay [10] can be described thus: loss of swimming-algae plug formation – whole organism, Chlamydomonas reinhardtii, WT vs cilia-less mutant, absorbance, 96-well, primary screen (AID 463189;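 active = inhibition at or above 50% relative to wild type and mutant plate controls; inactive = inhibition below 50%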;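 note: 0% = wild type cc124 cells in DMSO and 100% = ciliumless bld1 mutant cells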). The note with it: Chlamydomonas reinhardtii gravitaxis, OD600 absorbance, 2 days; at 10 µM; stronger effect = higher value.
Assay [11] is described as follows: blockers of RIG-like receptor reporter activation – cell-based, Sendai virus stimulus, luciferase, 10K MLSCN set, TLR/RLR signaling modifier project, primary screen (AID 602276;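 active = inhibition at or above 50% at 10 µM; inactive = inhibition below 50%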;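 note: firefly luciferase from ISG56 promoter only with Renilla not read in this screen; 0% = Sendai virus plus DMSO and 100% = medium plus DMSO without virus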). The following applies: HEK293 RL24 IRF3 luciferase reporter, at 10 µM, stronger effect = higher value. In general terms: Reporter assays use an easily measured gene product as a stand-in for the process of interest.

The nature of assay [12]: TLR3 IRF3 reporter activation blockers – cell-based, poly I:C stimulus, luciferase, 10K MLSCN set, primary screen (AID 602277;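 active = inhibition of the reporter signal at or above 50%; inactive = inhibition below 50%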). The following applies: HEK293-TLR3 RL24 IRF3 luciferase reporter, at 10 µM, stronger effect = higher value.
Setting [13] is: measured here: cell density z-score.
Where [14] appears, read: measured here: nuclear c-Myc green intensity z-score.
Where [15] appears, read: measured here: nuclear pErk red intensity z-score, stronger effect = higher value.

Active and inactive are the calls of the source.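 Rule for the calls, unless noted: active = fluorescence slope higher than the sample average by over 3 SD (cut at about -0.22 in these data, passing the limit was not always enough); inactive = the rest.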

Dual specificity protein phosphatase 6 (Homo sapiens), sequence (Q16828 whole entry, looked up): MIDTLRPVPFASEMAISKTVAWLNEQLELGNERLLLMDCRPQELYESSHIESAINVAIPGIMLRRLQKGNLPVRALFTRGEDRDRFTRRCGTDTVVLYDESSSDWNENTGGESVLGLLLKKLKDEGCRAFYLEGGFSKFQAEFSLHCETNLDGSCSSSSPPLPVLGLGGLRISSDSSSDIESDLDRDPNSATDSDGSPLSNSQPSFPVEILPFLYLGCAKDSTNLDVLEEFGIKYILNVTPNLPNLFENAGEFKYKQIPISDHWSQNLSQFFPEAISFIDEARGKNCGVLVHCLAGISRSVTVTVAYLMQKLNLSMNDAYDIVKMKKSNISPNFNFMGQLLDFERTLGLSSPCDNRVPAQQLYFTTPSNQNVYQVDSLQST
Voltage-gated potassium channel subunit beta-2 (Rattus norvegicus), sequence (P62483 whole entry, looked up): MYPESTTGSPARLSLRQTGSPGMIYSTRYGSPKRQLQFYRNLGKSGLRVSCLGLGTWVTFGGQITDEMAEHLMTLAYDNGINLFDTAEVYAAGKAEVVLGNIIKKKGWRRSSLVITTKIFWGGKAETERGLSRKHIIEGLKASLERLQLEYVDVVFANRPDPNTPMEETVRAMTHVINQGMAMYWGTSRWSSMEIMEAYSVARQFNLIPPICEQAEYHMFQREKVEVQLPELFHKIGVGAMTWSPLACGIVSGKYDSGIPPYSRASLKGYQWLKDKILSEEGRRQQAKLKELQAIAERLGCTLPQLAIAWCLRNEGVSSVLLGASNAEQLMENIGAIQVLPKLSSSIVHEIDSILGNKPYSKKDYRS
Alpha-2C adrenergic receptor (Homo sapiens), sequence (P18825 whole entry, looked up): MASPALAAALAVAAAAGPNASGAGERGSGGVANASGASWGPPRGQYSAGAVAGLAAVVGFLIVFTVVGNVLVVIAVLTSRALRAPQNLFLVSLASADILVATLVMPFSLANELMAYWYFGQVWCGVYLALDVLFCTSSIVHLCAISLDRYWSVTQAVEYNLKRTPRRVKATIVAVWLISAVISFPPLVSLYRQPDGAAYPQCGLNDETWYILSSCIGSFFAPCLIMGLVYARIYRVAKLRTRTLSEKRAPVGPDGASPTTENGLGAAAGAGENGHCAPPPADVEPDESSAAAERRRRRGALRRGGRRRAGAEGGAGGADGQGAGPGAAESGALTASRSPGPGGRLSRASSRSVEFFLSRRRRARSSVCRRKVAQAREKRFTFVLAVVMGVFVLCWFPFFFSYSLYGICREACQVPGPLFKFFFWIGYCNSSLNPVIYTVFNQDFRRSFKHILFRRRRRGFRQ

On to `CCC(CC)C1C(C#N)=C(N)Oc2n[nH]c(C)c21` (stereo not given), for which the cell count in assay [1] amounted to 565. The inhibition (as a rule, the relative decrease from the control value, in per cent) is -2.9% (inactive) in [1]; -21.1% (inactive) in assay [3]; 5.57% (inactive) in [5]; -5.48% (inactive) in [10]; 41.8% (inactive) in assay [11]; 50% (inactive) in [12]. Moreover, in [2], the inhibition of aggregation is -28.3% (inactive). Also, the nuclei count came to 102% in assay [2] and 112% in assay [3]. Further, the z-score in [4] (setting [13]) was -1.42; in assay [4] (setting [14]), -0.486; in [4] (setting [15]), 0.51. Moreover, the fluorescence slope in assay [6] was -0.492 (inactive). The NADPH fluorescence slope in assay [7] was -0.000106 (inactive). In addition, the slope in assay [8] is 0.00492 (inactive). In assay [9], the molecule was called inactive.
`CCN1CCN(c2cc3c(cc2F)c(=O)c(C(=O)O)cn3C2CC2)CC1`: in [1], the cell count was 605. In addition, the inhibition in assay [1] is 1.1% (inactive); in assay [3], -41.3% (inactive); in [5], -5.24% (inactive); in assay [10] it was -15.2% (inactive); in assay [11], 1.29% (inactive); in assay [12], 31.6% (inactive). Besides, the inhibition of aggregation in [2] is 3.3% (inactive). For the same molecule, the results for the nuclei count in assay [2] and in [3] were 97.3% and 116%, respectively. In addition, the figures for the z-score in [4] (setting [13]), in assay [4] (setting [14]) and in assay [4] (setting [15]) were 0.332, 0.418 and 0.882, respectively. Moreover, the fluorescence slope in assay [6] was -0.498 (inactive). Besides, the NADPH fluorescence slope in [7] is 1.7e-06 (inactive). The slope in assay [8] was 0.0049 (inactive). Besides, the molecule was classed as inactive in [9].
Turning to `COc1cc([C@@H]2[C@H]3CN(C)CC=C3C(C#N)=C(N)C2(C#N)C#N)cc2c1OCO2`, the cell count in assay [1] came to 394. The inhibition in assay [1] was -2.2% (inactive); in assay [3] it was -39.2% (inactive); in [5], 57.9% (inactive); in assay [10] it was 38% (inactive); in assay [11], 4.57% (inactive); in assay [12] it was 19.8% (inactive). The inhibition of aggregation in assay [2] is 31.8% (inactive). The results for the nuclei count in assay [2] and in [3] were 111% and 109%, respectively. Moreover, the values for the z-score in [4] (setting [13]), in assay [4] (setting [14]) and in assay [4] (setting [15]) were 0.739, -0.834 and 0.31, respectively. The fluorescence slope in assay [6] was -0.309 (inactive). Moreover, the NADPH fluorescence slope in [7] was 9.9e-07 (inactive). Further, the slope in assay [8] is 0.00454 (inactive). For the same molecule, the molecule was classed as inactive in assay [9].
As for `CCCC(CCC)C(=O)OC1C[C@H]2CC[C@@H](C1)[N+]2(C)C` (stereo not given in full), in assay [1], the cell count was determined as 587. Further, the inhibition in assay [1] is -4.2% (inactive); in assay [3] it was -72.6% (inactive); in assay [5], 9.37% (inactive); in assay [10], 17.7% (inactive); in assay [11], 18.2% (inactive); in [12], 42.2% (inactive). Also, the inhibition of aggregation in assay [2] is 35.6% (inactive). The nuclei count in [2] worked out at 88.1%; in assay [3], 132%. The z-score is 0.0581 in [4] (setting [13]), 0.732 in assay [4] (setting [14]) and -0.0735 in [4] (setting [15]). Besides, in assay [6], the fluorescence slope is -0.488 (inactive). Also, in assay [7], the NADPH fluorescence slope was -5e-05 (inactive). Besides, in [8], the slope was 0.0052 (inactive). Also, the result in assay [9] was inactive.
For the molecule `CCOC(=O)CSc1nc(N)c2c3c(sc2n1)CCCC3`, the cell count in [1] came to 682. Moreover, the inhibition is -4.4% (inactive) in [1]; 5.9% (inactive) in [3]; -3.95% (inactive) in assay [5]; -8.25% (inactive) in [10]; 12.5% (inactive) in assay [11]; 4.94% (inactive) in assay [12]. Further, in assay [2], the inhibition of aggregation was -8.1% (inactive). Further, the values for the nuclei count in [2] and in [3] were 97.3% and 146%, respectively. Besides, the z-score is -0.0379 in assay [4] (setting [13]), 1.11 in assay [4] (setting [14]) and -0.851 in assay [4] (setting [15]). For the same molecule, the fluorescence slope in [6] was -0.363 (inactive). Also, in assay [7], the NADPH fluorescence slope is -5.9e-05 (inactive). Moreover, the slope in assay [8] was 0.0064 (inactive). Also, the result in [9] was inactive.
